Data taken from PubChem BioAssay (NCI).
Where “and” joins values, the source holds several entries; their conditions need not be identical. Equal values may be shown once. Compounds without any hit were thinned out: in the full panel of roughly 83,000, 20% have a hit.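 Testing used 96-well plates and a 48-hour single-concentration exposure. Example: -40 means 40% of the starting cells died.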 Calls of active or inactive are those of the source. Rule for the calls: active = growth percent below 10; inactive = the rest.

How the values were obtained:
Test in all cases: NCI-60 one-dose screen, 48 h (100 = growth as untreated, 0 = no growth, -100 = all killed)
[1] = tested on: HCT-15 colon
[2] = tested on: HT29 colon
[3] = tested on: SNB-75 CNS
[4] = tested on: SNB-19 CNS
[5] = tested on: U251 CNS
[6] = tested on: PC-3 prostate
[7] = tested on: SK-MEL-5 melanoma
[8] = tested on: UACC-62 melanoma; conditions: 10 µM unless noted
[9] = tested on: LOX IMVI melanoma
[10] = tested on: SK-MEL-28 melanoma

CCN(CC)CCNc1cc(-c2cccc(OC(F)(F)F)c2)nc2ccc(N3CCCC3)cc12
growth ([1]; 10 µM unless noted): 24.3% (inactive) and 3.13% (active) and 13.6% (inactive) | growth ([2]; 10 µM unless noted): 10.9% (inactive) and -11.1% (active) and 1.35% (active) | growth ([3]; 10 µM unless noted): 86.4% (inactive) and 51.9% (inactive) | growth ([4]; 10 µM unless noted): 2.91% (active) and 15.2% (inactive) and 36.9% (inactive) | growth ([5]; 10 µM unless noted): 46.2% (inactive) and -36.6% (active) and 15.6% (inactive) | growth ([6]; 10 µM unless noted): -94.4% (active) and 7.18% (active) and 28.2% (inactive) | growth ([7]; 10 µM unless noted): -2.81% (active) and -88% (active) and 7.43% (active) | growth [8]: -64.9% (active) and -73.2% (active) and -23.9% (active) | growth ([9]; 10 µM unless noted): -40.9% (active) and -59.6% (active) and -51.7% (active)

O=[N+]([O-])c1ccc2nc3c4ccccc4c4ccccc4c3nc2c1
growth ([1]; 10 µM unless noted): 80.8% (inactive) | growth ([2]; 10 µM unless noted): 74.6% (inactive) | growth ([3]; 10 µM unless noted): 74.4% (inactive) | growth ([4]; 10 µM unless noted): 89.2% (inactive) | growth ([5]; 10 µM unless noted): 62.3% (inactive) | growth ([6]; 10 µM unless noted): 55.1% (inactive) | growth ([7]; 10 µM unless noted): 76.8% (inactive) | growth [8]: 86.7% (inactive) | growth ([9]; 10 µM unless noted): 30.8% (inactive)

CN(C)c1ccc2nc3ccc(=[N+](C)C)cc-3sc2c1
growth ([1]; 10 µM unless noted): 28.5% (inactive) and 36.7% (inactive) | growth ([2]; 10 µM unless noted): 26.6% (inactive) and 19.8% (inactive) and 74.9% (inactive) | growth ([3]; 10 µM unless noted): 49.4% (inactive) and 90.2% (inactive) | growth ([4]; 10 µM unless noted): 24.7% (inactive) and 23% (inactive) and 39.5% (inactive) | growth ([5]; 10 µM unless noted): 3.44% (active) and -10.6% (active) and 8.51% (active) | growth ([6]; 10 µM unless noted): 13.7% (inactive) and 19.8% (inactive) and 32.8% (inactive) | growth ([7]; 10 µM unless noted): -85.2% (active) and 5.71% (active) and 13.6% (inactive) | growth [8]: -19.7% (active) and 7.25% (active) and 56.5% (inactive) | growth ([9]; 10 µM unless noted): 7.11% (active) and 5.63% (active) and 34.6% (inactive)

CC1CCCc2sc3nc(NNC(=O)c4cnccn4)n(-c4ccccc4)c(=O)c3c21 (configuration not stated)
growth ([1]; 10 µM unless noted): 26.4% (inactive) and 24.6% (inactive) | growth ([2]; 10 µM unless noted): 22.4% (inactive) and 26.2% (inactive) | growth ([3]; 10 µM unless noted): 36.4% (inactive) and 2.93% (active) | growth ([4]; 10 µM unless noted): 25.8% (inactive) and 21.6% (inactive) | growth ([5]; 10 µM unless noted): 4.39% (active) and 8.03% (active) | growth ([6]; 10 µM unless noted): 30% (inactive) and 27.4% (inactive) | growth ([7]; 10 µM unless noted): -38.3% (active) and -65.9% (active) | growth [8]: -33.9% (active) and -8.57% (active) | growth ([9]; 10 µM unless noted): 0.839% (active) and 2.01% (active)

CC(C)Cc1ccc(C(C)C(=O)NCc2ccc(Cn3c(=O)sn(CCCCl)c3=O)cc2)cc1 (configuration not stated)
growth ([1]; 10 µM unless noted): 103% (inactive) and -35.9% (active) | growth ([2]; 10 µM unless noted): 104% (inactive) and -64% (active) | growth ([3]; 10 µM unless noted): 105% (inactive) and -18% (active) | growth ([4]; 10 µM unless noted): 91.2% (inactive) and 49.8% (inactive) | growth ([5]; 10 µM unless noted): 95.6% (inactive) and 7.88% (active) | growth ([6]; 10 µM unless noted): 91.9% (inactive) and -69.6% (active) | growth ([7]; 10 µM unless noted): 91.8% (inactive) and -78.1% (active) | growth [8]: 92.6% (inactive) and -68.6% (active) | growth ([9]; 10 µM unless noted): 90.7% (inactive) and -93.1% (active)

Cc1[nH]c(-c2nc3ccccc3[nH]2)c(C)c1C(=O)NC(C)C1CCCCC1 (configuration not stated)
growth ([1]; 10 µM): 69% (inactive) | growth ([1]; 100 µM): -80.6% (active) | growth ([2]; 10 µM): 94.8% (inactive) | growth ([2]; 100 µM): -38.4% (active) | growth ([4]; 10 µM): 86.6% (inactive) | growth ([4]; 100 µM): -94.7% (active) | growth ([5]; 10 µM): 96.7% (inactive) | growth ([5]; 100 µM): -64.5% (active) | growth ([6]; 10 µM): 78.5% (inactive) | growth ([6]; 100 µM): -58.3% (active) | growth ([7]; 10 µM): 80.2% (inactive) | growth ([7]; 100 µM): -99.6% (active) | growth ([9]; 10 µM unless noted): 84.7% (inactive) | growth ([10]; 10 µM): 89.2% (inactive) | growth ([10]; 100 µM): -94.9% (active)

O=C(O)c1sccc1O
growth ([1]; 10 µM): 81% (inactive) | growth ([1]; 100 µM): 31.5% (inactive) | growth ([2]; 10 µM): 105% (inactive) | growth ([2]; 100 µM): 30.2% (inactive) | growth ([3]; 10 µM): 84.6% (inactive) | growth ([3]; 100 µM): 28.5% (inactive) | growth ([4]; 10 µM): 82.1% (inactive) | growth ([4]; 100 µM): 34.8% (inactive) | growth ([5]; 10 µM): 76.6% (inactive) | growth ([5]; 100 µM): 15.9% (inactive) | growth ([6]; 10 µM): 49.3% (inactive) | growth ([6]; 100 µM): 23% (inactive) | growth ([7]; 10 µM): 78.6% (inactive) | growth ([7]; 100 µM): 7.35% (active) | growth ([9]; 10 µM): 80.3% (inactive) | growth ([9]; 100 µM): 2.04% (active) | growth ([10]; 10 µM): 101% (inactive) | growth ([10]; 100 µM): 28.3% (inactive)

O=C1c2ccccc2C(=O)c2c(NCCNCCO)ccc(NCCNCCO)c21
growth ([1]; 10 µM unless noted): 70.2% (inactive) and 75.4% (inactive) and 72.6% (inactive) | growth ([2]; 10 µM unless noted): 2.99% (active) and 16.2% (inactive) and 14.9% (inactive) | growth ([3]; 10 µM unless noted): -26.9% (active) and -4.55% (active) and -6.89% (active) | growth ([4]; 10 µM unless noted): -11% (active) and 14.5% (inactive) and 7.49% (active) | growth ([5]; 10 µM unless noted): -4.94% (active) and 5.29% (active) | growth ([6]; 10 µM unless noted): -58.4% (active) and 36.2% (inactive) and 20.3% (inactive) | growth ([7]; 10 µM unless noted): -50.5% (active) and 7.59% (active) and 3.46% (active) | growth [8]: -73.4% (active) and 10.3% (inactive) and 6.9% (active) | growth ([9]; 10 µM unless noted): -35.6% (active) and 0.446% (active) and 1.46% (active)
